Bioassay records (PubChem)
Shown are actives, neighbours in structure and some others; about 28% of the full set was active somewhere.
PTK2B oligo ant – blocks oligomerization of human Pyk2 in cells; Q14289; Q293 cells, Pyk2 FERM NanoBiT luminescence; hits give low values; z-score (the deposit names both 25 µM and 10 µM); 0.83% of 99,000 active; AID 1347419;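 active means Z-score of -3 or lower, scaled per plate to the spread of control and sample wells; inactive means z-score above -3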;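 further: negative z-score means lost luminescence so less FERM oligomerization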
CYP2C19 activ – activators of human cytochrome P450 2C19; P33261; recombinant CYP2C19, luciferin-H EGE luminescence; hits give high values; 0 = fully inhibited enzyme, 1 = untreated enzyme; activation factor at 5 µM; 96,000 tested, under 10 active; AID 1025;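 active means activation factor of at least 2 at 5 µM in the primary screen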
CYP2C9 activ – CYP2C9 (human) activation | activation factor at 5 µM | recombinant CYP2C9, luciferin-H conversion, luminescence; hits give high values; factor 1 = untreated enzyme, 0 = blocked | 1.4% of 96,000 active | AID 1024;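 active means activation factor of 2 or more for CYP2C9 at a 5 µM dose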
Target sequence (P11712 whole entry, looked up): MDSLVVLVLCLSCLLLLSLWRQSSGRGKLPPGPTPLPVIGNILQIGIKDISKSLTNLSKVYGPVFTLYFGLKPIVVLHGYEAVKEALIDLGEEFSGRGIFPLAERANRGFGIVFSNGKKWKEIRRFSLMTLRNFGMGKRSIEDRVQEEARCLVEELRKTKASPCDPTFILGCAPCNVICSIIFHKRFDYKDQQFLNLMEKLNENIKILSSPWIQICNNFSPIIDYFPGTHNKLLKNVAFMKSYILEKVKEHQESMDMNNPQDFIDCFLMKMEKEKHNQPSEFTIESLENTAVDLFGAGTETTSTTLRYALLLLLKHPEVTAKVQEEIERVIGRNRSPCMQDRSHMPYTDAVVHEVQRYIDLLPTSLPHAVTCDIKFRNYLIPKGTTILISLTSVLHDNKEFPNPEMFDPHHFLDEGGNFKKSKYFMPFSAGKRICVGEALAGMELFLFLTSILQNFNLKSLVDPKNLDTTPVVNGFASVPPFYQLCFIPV
CYP2C9 inhib – human CYP2C9 inhibition; 20% of 96,000 active; CYP2C9 Supersomes, luciferin-H conversion, luminescence; inhibition, % at 5 µM; P11712; AID 777;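 active means blocking of liver enzyme CYP2C9 beyond about 50% at 5 µM, limit read from the data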
CYP2C19 inh – inhibitors of human CYP2C19; P33261; CYP2C19 Supersomes, luciferin-H EGE luminescence, 30 min; inhibition, % at 5 µM; 21% of 96,000 active; AID 778;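 active means CYP2C19 inhibition above a set limit at 5 µM in the primary screen, cut at about 50% in these data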
Numbers stand for hits; i = inactive; nt = not tested or not shown.

SMILES | PTK2B oligo ant | CYP2C19 activ | CYP2C9 activ | CYP2C9 inhib | CYP2C19 inh
COc1ccc(NC(=O)c2c(NC(=O)CNCc3ccco3)sc3c2CCC3)cc1 | i | i | i | 92.8 | 63.1
COc1ccc(-n2c(Cc3cccn3C)nnc2SCC(=O)Nc2ccc(F)cc2F)cc1 | nt | i | i | 55 | i
COC(=O)NCCOC(=O)N(O)c1ccc(Br)cc1 | i | i | i | i | 68
CCOC(=O)N1CCC(NC(=O)c2cccnc2SC)CC1 | i | i | i | i | i
COc1ccc2[nH]c(=O)c(CN(C(=O)c3ccco3)C3CCCCC3)cc2c1 | i | i | i | i | i
COc1ccc(N2CSC3=C(C#N)C(c4cc(OC)ccc4OC)CC(=O)N3C2)c(OC)c1 (stereo not drawn) | nt | i | i | 52.9 | i
CCc1nnc(NC(=O)c2ccc(Cl)c(S(=O)(=O)N3CCc4ccccc43)c2)s1 | i | i | i | 81 | 75
COc1ccc(CC(=O)NNC(=O)c2ccoc2C)cc1OC | i | i | i | i | i
COC(=O)c1ccc(CSc2nc3ccccc3c(=O)n2Cc2ccco2)o1 | i | i | i | 99.8 | 97.2
Cc1ccc(OCc2ccc(C(=O)Nc3nc4ccccc4n3Cc3ccccc3)o2)c([N+](=O)[O-])c1 | i | i | i | 63 | i
CC1=C(C)CC(C(=O)Nc2cccc(Cl)c2)C(C(=O)O)C1 (stereo not drawn) | i | i | i | 50 | i
C=CCn1c(SCC(=O)Nc2ccc(C(=O)OC(C)C)cc2)nnc1-c1cccs1 | i | i | i | i | i
CCCN(CCC)C1CC(=O)N(Cc2ccccc2)C1=O (stereo not drawn) | i | i | i | i | 85
CCN1CCN(CC(=O)Nc2ccccc2)C(=O)C1=O | nt | i | i | i | i
COC(=O)N/N=C/c1cc(Cl)cc(Cl)c1OCc1ccccc1 | i | nt | nt | nt | nt
Cc1cccc(S(=O)(=O)N2CN(Cc3ccco3)c3nc4ccccc4nc32)c1 | i | i | i | 60.9 | 79.0
O=C(Nc1ccccc1F)c1ccc2nc(N3C(=O)CCC3=O)sc2c1 | i | i | i | i | i
CC1CCCCC1NC(=O)Cn1[nH]c(=O)c2ccccc2c1=O (stereo not drawn) | i | i | i | i | i
COC(=O)C(NC(C)=O)(Nc1nc2ccc(S(C)(=O)=O)cc2s1)C(F)(F)F (stereo not drawn) | i | i | i | 64 | i
CCOC(=O)C1C(=O)NC(N2CCN(CC)CC2)=NC1c1ccccc1 (stereo not drawn) | i | i | i | i | i
Cc1nn(Cc2ccc(Cl)cc2)c(C)c1NC(=O)c1c(-c2ccccc2)noc1C | i | nt | nt | nt | nt
COc1ccc(NC(=O)CSc2nnc(-c3cccnc3)n2Cc2ccco2)c(OC)c1 | i | i | i | i | i
COC(=O)C1=C(C)NC(=O)/C1=C\c1cc(C)n(-c2cc(C)cc(C)c2)c1C | i | i | i | 92.3 | 82.3
O=C(CCC1N=C2c3ccccc3N=C(SCc3ccc(F)cc3)N2C1=O)NCc1ccco1 (stereo not drawn) | i | i | i | 65 | i
Cc1cc2c(cc1C)CSC(c1ccccc1OC(=O)C(C)(C)C)SC2 | i | i | i | 52 | i
SMILES | PTK2B oligo ant | CYP2C19 activ | CYP2C9 activ | CYP2C9 inhib | CYP2C19 inh
O=C(Cn1c(=O)sc2ccccc21)Nc1ccc(S(=O)(=O)N2CCCC2)cc1 | i | i | i | 97.5 | 79.7
CC1(C)CC2(CC(C)(C)NC(=O)N2)NC(=O)N1 | i | i | i | i | i
CCOC(=O)N1CCN(S(=O)(=O)c2ccc(C)cc2)C1c1ccc(OC)cc1 (stereo not drawn) | i | i | i | i | 74
CCN(CC)S(=O)(=O)c1cccc(C(=O)Nc2cc(C)cc(C)c2)c1 | i | i | i | i | i
Nc1c(NCc2ccccc2F)c(=O)[nH]c(=O)n1Cc1ccccc1 | i | i | i | 75 | 63
CCN1CCN(C(c2cccs2)C(C)NC(=O)c2ccccc2F)CC1 (stereo not drawn) | i | i | i | 59.1 | i
CC(C)CC(OC(=O)c1cccs1)C(=O)NCc1cccs1 (stereo not drawn) | i | i | i | 92 | 95
Cn1c(=O)[nH]c(=O)c2c1nc(N1CCN(c3cccc(Cl)c3)CC1)n2CCCc1ccccc1 | nt | i | i | i | i
COc1cc2c(cc1NC(=S)Nc1cccc(C(F)(F)F)c1)oc1ccccc12 | i | i | i | 79 | 70
CCN1C(=O)/C(=C/c2nc3ccccc3c(=O)n2-c2ccccc2)c2ccccc21 | -3.2 | i | i | i | i
O=C(OCN1C(=O)c2ccccc2C1=O)c1ccccc1 | i | i | i | i | 68
Cc1ccc(S(=O)(=O)Oc2ccccc2/C=N/NC(=O)c2c(Cl)cnn2C)cc1 | i | nt | nt | nt | nt
CCOc1ccccc1-c1nnc(SCC(=O)NC2CC3CCC2C3)n1CC (stereo not drawn) | i | i | i | i | 77
Cc1ccc(S(=O)(=O)Nc2cc(Cl)c(O)cc2C)cc1 | i | i | 2.3 | i | 98
CCCCOc1ccc(Cl)cc1CSc1nnc(C)n1N | i | i | i | i | i
COc1ccc(C(=O)CC(c2ccccc2)C2CCCCC2=O)cc1 (stereo not drawn) | i | i | i | 73 | i
COc1cccc(NC(=O)CSc2nnc(Cc3cccn3C)n2-c2ccc(F)cc2)c1 | nt | i | i | 84 | i
O=C(Nc1cc(C(F)(F)F)ccc1N1CCOCC1)c1ccccc1F | i | i | i | i | i
COc1ccc(C2/C(=C(/O)c3ccccc3)C(=O)C(=O)N2CC(C)O)c(OC)c1 (stereo not drawn) | i | i | i | i | i
COc1cccc(Oc2ccc(N)cn2)c1 | i | i | i | i | i
O=C(O)c1cccnc1-c1ncccc1C(=O)O | i | i | i | i | i
Cc1cc(C)cc(N(C(=O)C(F)(F)F)C(C(=O)NC2CCCCC2)c2cccs2)c1 (stereo not drawn) | i | i | i | i | i
CCOC(=O)c1cc(C(=O)Nc2cccc(C)c2)nn1C | i | i | i | i | i
CC(C)Cn1c(-c2ccc(Cl)cc2)cnc1SCC(=O)N1CCOCC1 | i | i | i | i | i
CCOc1ccccc1NC(=O)N1CCC(NC(=O)c2cccc(C)c2)CC1 | i | i | 2.6 | i | i
SMILES | PTK2B oligo ant | CYP2C19 activ | CYP2C9 activ | CYP2C9 inhib | CYP2C19 inh
COC(=O)C1=C(C)NC(C)=C(C(=O)OC)C1c1ccc(N(C)C)cc1 | i | i | i | 70 | 84
COc1ccc(C(=O)NC(=S)NC(C)C)cc1Br | i | i | i | i | 60
CC(=O)Nc1ccc(NC(=O)CN2CCN(c3cccc(C(F)(F)F)c3)CC2)cc1 | i | i | i | i | i
Cc1ccc(N/C(SCc2ccccc2C)=C(/C#N)C(=O)NCc2ccco2)cc1C | i | i | i | 80 | i
CCOC(=O)c1ccc(NC(=O)C(CC)(CC)C(=O)OCC)cc1 | i | i | i | 64.7 | 76.9
Cc1ccc(-c2nc3nc4ccccc4nc3n2Cc2ccco2)cc1 | i | i | i | i | i
O=C(CSc1n[nH]c(-c2cccs2)n1)NCc1ccc2c(c1)OCO2 | i | i | i | 97 | 85
Cc1cc(N)ccc1-n1c(C)ccc1C | i | i | i | i | 52.6
O=[N+]([O-])c1ccc(N/N=C/c2cn(-c3ccccc3)nc2-c2ccccc2)cc1 | i | i | i | i | i
CCOC(=O)CSc1nc2ccccc2c(=O)n1CC | i | i | i | i | i
COc1ccc(C2=NOC(CN3C(=O)c4ccccc4S3(=O)=O)C2)cc1 (stereo not drawn) | i | i | i | 89 | 76
CCOc1ccc(C2CC(c3cccc(C)c3)n3ncnc3N2)cc1 (stereo not drawn) | nt | i | i | 54.4 | 84.8
CCOc1cccc2c1OC1(C)CC2NC(=O)N1c1cccc(Cl)c1 (stereo not drawn) | i | i | i | i | i
